# Experimental data from PubChem BioAssay (NCI).
# This is part of a sample that, as a whole, favours compounds with a hit. Of some 79,000 tested, about 15% had one in any assay. A number with no mark means an inactive call. Activity calls are given as the source filed them. No stated cut-off is given here; in the data, active means growth inhibition above about 70%; inactive means the rest. Where a SMILES comes first, the peptide text is derived from it. [ ]: non-standard residue; d: D form. The star is where a group is joined. ξ: configuration not given here. Cbz = O=C(OCc1ccccc1)*; ξNva = CCCC(N)C(=O)O
# Tests used:
# [1] = NCI Yeast Anticancer Drug Screen. Data for the rad50 strain (AID 155);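 further: 0% = growth of vehicle-only cultures of the same strain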; settings: S. cerevisiae rad50 strain growth inhibition; at 50.0 µM; stronger effect = higher value
# Outline: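 Genetically altered yeast (DNA repair pathway); compound treatment; growth inhibition vs vehicle ctrl.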
# [2] = NCI Yeast Anticancer Drug Screen. Data for the mec2-1 strain (AID 157); settings: S. cerevisiae mec2-1 strain, at 50.0 µM, stronger effect = higher value
# Outline: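 Readout is yeast growth inhibition, normalised to vehicle-treated controls, in the mec2-1 strain exposed to compound.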
# [3] = NCI Yeast Anticancer Drug Screen. Data for the sgs1 mgt1 strain (AID 161);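 further: 0% = growth of cultures given vehicle only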; settings: S. cerevisiae sgs1 mgt1 strain, at 50.0 µM, stronger effect = higher value
# Outline: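 Compounds are added to genetically altered yeast, and growth is compared with cultures given vehicle alone to give percent inhibition.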
# [4] = NCI Yeast Anticancer Drug Screen. Data for the cln2 rad14 strain (AID 165);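 further: 0% = growth equal to vehicle treated cultures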; settings: S. cerevisiae cln2 rad14 strain, at 50.0 µM, stronger effect = higher value
# Outline: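 Relative to vehicle controls, growth inhibition of compound-treated cln2 rad14 yeast was recorded.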
# [5] = NCI Yeast Anticancer Drug Screen. Data for the bub3 strain (AID 167); settings: S. cerevisiae bub3 mutant strain, at 50.0 µM, stronger effect = higher value
# Outline: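 Yeast carrying a defined mutation is treated with each compound, and growth is compared with that of vehicle-exposed cells to give inhibition.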
# [6] = NCI Yeast Anticancer Drug Screen. Data for the mlh1 rad18 strain (AID 175); settings: S. cerevisiae mlh1 rad18 strain growth inhibition; at 50.0 µM; stronger effect = higher value
# Outline: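 Test agents were incubated with a yeast strain of defined genotype (DNA damage repair defect). Inhibition of growth was derived by comparison with vehicle-exposed cultures.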
SMILES,growth inhibition [1],growth inhibition [2],growth inhibition [3],growth inhibition [4],growth inhibition [5],growth inhibition [6]
C=C(Cl)Cc1c(O)c2c(c(O)c1CC(=C)Cl)C(=O)c1ccccc1C2=O,-39.2%,-42.7%,-50%,1.8%,-18.1%,-33.5%
Nc1c(N=Nc2ccc(-c3ccc(N=Nc4ccc(O)c(C(=O)O)c4)cc3)cc2)cc(S(=O)(=O)O)c2ccccc12,91.5% (active),96.6% (active),94.9% (active),93.3% (active),91% (active),93.1% (active)
CCOC(=O)C(CC(CC(C(=O)OCC)C(=O)OCC)=C(C)C)C(=O)OCC,36.1%,0.65%,15%,-14.5%,24.2%,15.4%
O=[n+]1ccn([O-])c2cc(Cl)ccc21,13.6%,13.2%,10.2%,-16.2%,-5.1%,9.85%
Cc1ccc(NC(=S)N(C)C)cc1,14.5%,15.9%,-10.6%,-71.8%,22.4%,-23.9%
COc1ccc(CSC(=S)Nc2ccc(N=Nc3ccccc3)cc2)cc1,33.7%,11.6%,24.6%,25.4%,-7.3%,1.55%
CC(C)N(Cc1ccccc1)C(=O)Nc1ccc(Cc2ccc(NC(=O)N(Cc3ccccc3)C(C)C)cc2)cc1,-0.7%,-12.3%,0.35%,18.4%,-10.1%,-8.3%
CC(=O)OCC1OC(n2cnc([N+](=O)[O-])c2C#N)C(OC(C)=O)C1OC(C)=O (stereo not drawn),28.6%,14.7%,22.3%,30.1%,3.45%,34.3%
CCOC(=O)[C@H]1Nc2ccc(Cl)cc2[C@H]2OCC[C@@H]12,5.5%,-10.9%,-2.4%,23.8%,3.15%,-0.7%
CCC(CC)C(=O)NC,-4.25%,-5.2%,-3.5%,2.2%,-0.85%,-1.8%
Cc1ccc(Cc2cc(=O)[nH]c(=O)[nH]2)cc1,0.2%,-8.25%,-13.2%,-76.5%,2.7%,5.4%
Cc1ccc(-n2c(=O)nc([O-])[n+]3ccccc23)cc1,-2.85%,-6.85%,-7.95%,-24.8%,-3.75%,6.65%
Cc1cc(N2CCCCC2)nc2ccccc12,4.95%,-4.4%,-18.6%,-3.9%,-1.85%,9.25%
CCOC(=O)C1C(c2ccc(N(C)C)cc2)c2cc3c(cc2OC1(C)N1CCCC1)OCO3 (stereo not drawn),-13.6%,9.1%,-2.1%,14.3%,-3.15%,2.85%
CCOC(OCC)C(=O)NC(C)c1ccc(O)c(OC)c1 (stereo not drawn),-20.8%,7.95%,0.2%,-12.2%,-7.4%,3.2%
N#Cc1nc(Nc2ccc([N+](=O)[O-])cc2)sc1N,55.1%,33.8%,31.1%,36.2%,19.9%,22.4%
O=CNCO,19.6%,14.2%,22.6%,18.9%,8.5%,19.1%
CCCCCCC(=O)/C=C/c1ccc(OCc2ccccc2)c(OCc2ccccc2)c1,33.9%,-2.6%,18.5%,23.9%,-2.15%,16.1%
Cc1ccc(-n2nnc(-c3ccc(Cl)c(Cl)c3)n2)cc1,-30.9%,-40.8%,-4.45%,-12.1%,-18.6%,-31.5%

SMILES,growth inhibition [1],growth inhibition [2],growth inhibition [3],growth inhibition [4],growth inhibition [5],growth inhibition [6]
Nc1ccc(C(C(=O)O)c2ccccc2)cc1Cl (stereo not drawn),22.6%,-9%,20.9%,-1.55%,12.3%,5.65%
O=C(O)C1CSC(c2cccs2)N1 (stereo not drawn),-19.2%,-46.5%,-4.4%,1.4%,-32.2%,-8.1%
CC1=CC(C)(C)NC(=S)N1CCO,1.95%,-18.6%,25.3%,13.4%,1.15%,32.3%
Oc1ccc(-c2nc(-c3ccccc3)c(-c3ccccc3)[nH]2)cc1,-23.1%,-14.9%,-1.1%,-46.3%,-8.3%,4.05%
CS[C@]12C(=O)C[C@@]3(C)[C@@H](CC[C@]3(O)C(=O)CO)[C@@H]1CCC1=CC(=O)CC[C@@]12C,-2.2%,-24%,-15.9%,28.7%,-54.8%,-20.4%
CCCCCCc1ccccn1,4.6%,9.3%,9.6%,-1.6%,-1.4%,17.8%
CCCC(NC(=O)OCc1ccccc1)C(=O)NCC(=O)NCC(=O)OC (stereo not drawn) (Cbz-[ξNva]-Gly-Gly-OMe),-30.8%,0.15%,12.2%,30.9%,0.5%,11.3%
CC1(O)C=CC(=O)C=C1,0.05%,6.75%,-15.2%,1.95%,-24.1%,-7.6%
CCN(CC)C(=O)Nc1cccc(O)c1,-6.55%,6.65%,-2.6%,-28.7%,-0.25%,5.65%
CCOC(=O)C(C)(C)c1ccc(OC)cc1,-14.2%,-3.6%,-8.6%,-18.9%,2.6%,-16.2%
CC(=O)Nc1cc2[nH]c(=O)c3cc(Cl)ccc3c2cc1[N+](=O)[O-],28.8%,36.1%,1.65%,27.1%,23.6%,57.8%
CCO/C=C\C(OCC)OCC,3.55%,-8.95%,3.1%,-15.2%,18.2%,-0.6%
CCCC(O)c1ccccc1 (stereo not drawn),31.2%,35.8%,-9.65%,5.3%,3.7%,18.9%
CO/N=C1\C(O)CC2C(C)(CCC3C2(C)CCC2(C)C4CC(C)(C)CCC4(C)CCC32C)C1C (stereo not drawn),1.9%,-3.8%,-18.5%,-14.1%,-1.45%,-5.85%
C=CCN1C(C)(C)NC(=S)C1(C)C,-20.8%,-4.9%,-1.7%,-5%,-6%,-2.35%
CC(=O)C1=C(O)C(CSCc2ccccc2)NC1=O (stereo not drawn),10.8%,0.65%,5.95%,-2.9%,15.1%,15.2%
NC(=O)NC(=O)/C=C/C(=O)O,3.75%,-12.9%,-4.15%,-12.4%,9.7%,-3.2%
COC(=O)c1cc(C(=O)c2ccccc2)cc2c1c(=O)[nH]c1ccccc12,-0.95%,-7.5%,-16.4%,-5.7%,-23.9%,6.75%
CCOC(=O)c1cnc2[nH]ccn2c1=O,-26.9%,-43.3%,-4.45%,10.3%,-6.55%,-8.75%
